# Results published in ChEMBL document CHEMBL2218924, “A broad activity screen in support of a chemogenomic map for kinase signalling research and drug discovery” (Biochem J, 2013).
# Key:
# [1] = target: Death-associated protein kinase 1 (Homo sapiens) (UniProt P53355); conditions: at 10 µM
# [2] = target: T1, Discoidin domain-containing receptor 2 (Homo sapiens) (UniProt Q16832); conditions: at 1 µM
# T1 sequence (whole entry): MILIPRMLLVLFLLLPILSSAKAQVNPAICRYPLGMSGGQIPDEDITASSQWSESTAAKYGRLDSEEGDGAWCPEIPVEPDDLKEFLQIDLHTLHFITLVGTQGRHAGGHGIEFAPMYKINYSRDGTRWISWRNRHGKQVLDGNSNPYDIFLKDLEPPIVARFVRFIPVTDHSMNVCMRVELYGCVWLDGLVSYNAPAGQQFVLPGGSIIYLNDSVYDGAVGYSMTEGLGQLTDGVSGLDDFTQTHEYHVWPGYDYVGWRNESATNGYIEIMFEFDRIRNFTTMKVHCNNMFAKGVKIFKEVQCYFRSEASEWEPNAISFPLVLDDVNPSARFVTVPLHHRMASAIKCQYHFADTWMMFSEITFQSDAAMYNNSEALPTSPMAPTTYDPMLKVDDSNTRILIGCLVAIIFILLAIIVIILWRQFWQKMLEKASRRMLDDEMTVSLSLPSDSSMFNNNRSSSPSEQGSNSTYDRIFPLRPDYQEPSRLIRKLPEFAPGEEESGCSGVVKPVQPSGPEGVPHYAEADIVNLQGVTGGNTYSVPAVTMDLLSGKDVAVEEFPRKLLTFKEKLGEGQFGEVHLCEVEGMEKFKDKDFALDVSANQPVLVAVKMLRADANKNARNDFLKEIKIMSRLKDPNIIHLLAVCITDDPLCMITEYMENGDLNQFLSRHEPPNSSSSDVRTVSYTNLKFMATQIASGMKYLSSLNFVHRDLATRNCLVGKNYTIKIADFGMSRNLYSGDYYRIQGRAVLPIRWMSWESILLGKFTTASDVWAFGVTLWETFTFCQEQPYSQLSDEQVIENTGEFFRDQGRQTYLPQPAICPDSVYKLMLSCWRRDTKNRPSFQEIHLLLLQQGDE
# [3] = target: T1, Discoidin domain-containing receptor 2 (Homo sapiens); conditions: at 10 µM
# [4] = target: T2, Serine/threonine-protein kinase 17A (Homo sapiens) (UniProt Q9UEE5); conditions: at 1 µM
# T2 sequence (whole entry): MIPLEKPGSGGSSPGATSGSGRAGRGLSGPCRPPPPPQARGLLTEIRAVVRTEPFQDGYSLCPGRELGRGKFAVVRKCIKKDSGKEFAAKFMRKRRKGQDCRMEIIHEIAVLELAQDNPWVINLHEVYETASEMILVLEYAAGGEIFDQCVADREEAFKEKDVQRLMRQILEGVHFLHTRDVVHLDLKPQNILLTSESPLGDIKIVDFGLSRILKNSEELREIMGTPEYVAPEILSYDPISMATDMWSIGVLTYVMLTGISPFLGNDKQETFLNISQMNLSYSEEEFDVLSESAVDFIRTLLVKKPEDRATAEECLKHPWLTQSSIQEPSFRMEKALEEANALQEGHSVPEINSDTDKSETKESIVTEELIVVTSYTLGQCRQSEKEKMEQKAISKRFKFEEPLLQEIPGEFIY
# [5] = target: T2, Serine/threonine-protein kinase 17A (Homo sapiens); conditions: at 10 µM
# [6] = target: T3, Dual specificity tyrosine-phosphorylation-regulated kinase 2 (Homo sapiens) (UniProt Q92630); conditions: at 1 µM
# T3 sequence (whole entry): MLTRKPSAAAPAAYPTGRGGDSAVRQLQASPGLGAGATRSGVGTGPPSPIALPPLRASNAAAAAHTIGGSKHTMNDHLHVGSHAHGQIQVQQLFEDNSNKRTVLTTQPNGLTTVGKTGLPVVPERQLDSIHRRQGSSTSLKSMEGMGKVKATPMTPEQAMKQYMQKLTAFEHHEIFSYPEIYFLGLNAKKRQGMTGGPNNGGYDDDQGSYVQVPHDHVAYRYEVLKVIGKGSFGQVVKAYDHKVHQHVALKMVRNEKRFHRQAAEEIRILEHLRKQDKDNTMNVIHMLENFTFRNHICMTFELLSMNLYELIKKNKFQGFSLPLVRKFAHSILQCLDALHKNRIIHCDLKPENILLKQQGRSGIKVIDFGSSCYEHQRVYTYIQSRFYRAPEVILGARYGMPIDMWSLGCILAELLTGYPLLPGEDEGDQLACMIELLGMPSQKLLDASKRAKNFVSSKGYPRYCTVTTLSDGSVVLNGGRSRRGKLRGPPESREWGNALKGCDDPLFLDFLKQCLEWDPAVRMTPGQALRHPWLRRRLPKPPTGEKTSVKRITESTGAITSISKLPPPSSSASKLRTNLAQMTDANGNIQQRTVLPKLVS
# [7] = target: T3, Dual specificity tyrosine-phosphorylation-regulated kinase 2 (Homo sapiens); conditions: at 10 µM
# [8] = target: T4, Ephrin type-A receptor 1 (Homo sapiens) (UniProt P21709); conditions: at 1 µM
# T4 sequence (whole entry): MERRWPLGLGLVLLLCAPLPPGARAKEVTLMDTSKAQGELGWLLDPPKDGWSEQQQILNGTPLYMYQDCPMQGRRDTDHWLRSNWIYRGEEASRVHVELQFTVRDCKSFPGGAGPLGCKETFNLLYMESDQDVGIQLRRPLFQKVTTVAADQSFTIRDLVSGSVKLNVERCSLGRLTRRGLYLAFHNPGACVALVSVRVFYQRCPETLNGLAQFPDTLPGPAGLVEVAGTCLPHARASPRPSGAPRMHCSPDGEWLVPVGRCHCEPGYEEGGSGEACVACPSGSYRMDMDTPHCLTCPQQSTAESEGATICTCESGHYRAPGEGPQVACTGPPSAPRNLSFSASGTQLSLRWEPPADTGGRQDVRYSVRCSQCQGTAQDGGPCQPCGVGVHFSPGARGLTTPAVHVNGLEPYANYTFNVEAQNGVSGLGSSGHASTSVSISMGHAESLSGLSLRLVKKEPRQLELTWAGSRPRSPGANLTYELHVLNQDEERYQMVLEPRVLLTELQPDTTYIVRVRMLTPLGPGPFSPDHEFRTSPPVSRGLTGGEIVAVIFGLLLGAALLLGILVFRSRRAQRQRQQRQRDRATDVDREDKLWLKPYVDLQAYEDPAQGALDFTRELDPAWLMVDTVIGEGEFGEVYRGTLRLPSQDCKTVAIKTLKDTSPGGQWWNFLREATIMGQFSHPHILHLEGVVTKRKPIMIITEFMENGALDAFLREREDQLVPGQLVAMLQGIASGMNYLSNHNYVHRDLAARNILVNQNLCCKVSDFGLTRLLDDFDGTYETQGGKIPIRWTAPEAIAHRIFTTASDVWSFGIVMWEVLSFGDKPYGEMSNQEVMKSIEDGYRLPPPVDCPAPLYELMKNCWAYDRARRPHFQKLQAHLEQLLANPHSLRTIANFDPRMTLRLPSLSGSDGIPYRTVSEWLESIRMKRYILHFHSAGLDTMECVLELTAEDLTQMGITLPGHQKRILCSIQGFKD
# [9] = target: T4, Ephrin type-A receptor 1 (Homo sapiens); conditions: at 10 µM
# [10] = target: T5, Ephrin type-A receptor 3 (Homo sapiens) (UniProt P29320); conditions: at 1 µM
# T5 sequence (whole entry): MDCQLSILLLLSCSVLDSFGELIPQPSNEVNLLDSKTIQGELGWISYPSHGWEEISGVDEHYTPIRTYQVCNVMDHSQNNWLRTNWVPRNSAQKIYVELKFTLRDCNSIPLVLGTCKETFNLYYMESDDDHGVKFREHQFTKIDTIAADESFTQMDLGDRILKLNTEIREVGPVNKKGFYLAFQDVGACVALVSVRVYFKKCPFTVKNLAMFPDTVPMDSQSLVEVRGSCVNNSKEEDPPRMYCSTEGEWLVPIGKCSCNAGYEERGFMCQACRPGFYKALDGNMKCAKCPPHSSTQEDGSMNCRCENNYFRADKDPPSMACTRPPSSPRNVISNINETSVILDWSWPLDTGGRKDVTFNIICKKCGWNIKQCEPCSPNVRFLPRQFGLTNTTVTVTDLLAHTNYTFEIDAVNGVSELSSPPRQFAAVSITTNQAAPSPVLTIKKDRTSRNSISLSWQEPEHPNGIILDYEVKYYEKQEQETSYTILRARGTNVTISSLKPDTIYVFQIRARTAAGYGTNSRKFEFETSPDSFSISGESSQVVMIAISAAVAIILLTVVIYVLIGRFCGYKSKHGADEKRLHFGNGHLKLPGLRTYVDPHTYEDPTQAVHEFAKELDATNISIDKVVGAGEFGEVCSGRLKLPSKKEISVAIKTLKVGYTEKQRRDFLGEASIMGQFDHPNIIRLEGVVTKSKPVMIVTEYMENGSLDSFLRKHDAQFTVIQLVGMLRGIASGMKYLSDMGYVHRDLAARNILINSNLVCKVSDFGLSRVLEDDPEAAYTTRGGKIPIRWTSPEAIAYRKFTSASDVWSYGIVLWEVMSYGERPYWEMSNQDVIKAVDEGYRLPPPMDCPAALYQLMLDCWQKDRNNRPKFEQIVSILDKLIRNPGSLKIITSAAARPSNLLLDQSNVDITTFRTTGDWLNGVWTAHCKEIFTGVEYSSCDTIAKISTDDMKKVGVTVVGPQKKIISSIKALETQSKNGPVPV
# [11] = target: Death-associated protein kinase 2 (Homo sapiens) (UniProt Q9UIK4); conditions: at 10 µM
# [12] = target: T6, Serine/threonine-protein kinase DCLK2 (Homo sapiens) (UniProt Q8N568); conditions: at 1 µM
# T6 sequence (whole entry): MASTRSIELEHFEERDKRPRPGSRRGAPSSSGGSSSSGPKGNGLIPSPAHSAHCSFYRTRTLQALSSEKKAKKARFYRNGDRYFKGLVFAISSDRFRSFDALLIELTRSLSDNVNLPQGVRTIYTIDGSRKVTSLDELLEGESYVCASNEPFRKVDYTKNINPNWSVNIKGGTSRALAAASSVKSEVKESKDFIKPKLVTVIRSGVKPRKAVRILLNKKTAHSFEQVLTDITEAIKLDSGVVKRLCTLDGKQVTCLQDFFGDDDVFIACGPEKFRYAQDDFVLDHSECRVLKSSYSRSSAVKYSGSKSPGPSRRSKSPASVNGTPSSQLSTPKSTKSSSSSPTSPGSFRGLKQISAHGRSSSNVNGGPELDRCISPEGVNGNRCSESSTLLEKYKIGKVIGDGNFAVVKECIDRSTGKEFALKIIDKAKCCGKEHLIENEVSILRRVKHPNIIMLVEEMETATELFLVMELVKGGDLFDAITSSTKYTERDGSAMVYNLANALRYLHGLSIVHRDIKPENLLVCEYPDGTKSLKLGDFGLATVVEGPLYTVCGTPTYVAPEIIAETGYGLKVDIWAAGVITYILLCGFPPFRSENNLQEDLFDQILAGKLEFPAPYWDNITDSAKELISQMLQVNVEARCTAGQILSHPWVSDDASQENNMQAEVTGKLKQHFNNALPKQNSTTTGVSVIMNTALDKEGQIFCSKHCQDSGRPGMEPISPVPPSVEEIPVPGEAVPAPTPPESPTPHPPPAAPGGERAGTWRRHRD
# [13] = target: Ephrin type-A receptor 2 (Homo sapiens) (UniProt P29317); conditions: at 10 µM
# [14] = target: T6, Serine/threonine-protein kinase DCLK2 (Homo sapiens); conditions: at 10 µM
# [15] = target: T7, Myotonin-protein kinase (Homo sapiens) (UniProt Q09013); conditions: at 1 µM
# T7 sequence (whole entry): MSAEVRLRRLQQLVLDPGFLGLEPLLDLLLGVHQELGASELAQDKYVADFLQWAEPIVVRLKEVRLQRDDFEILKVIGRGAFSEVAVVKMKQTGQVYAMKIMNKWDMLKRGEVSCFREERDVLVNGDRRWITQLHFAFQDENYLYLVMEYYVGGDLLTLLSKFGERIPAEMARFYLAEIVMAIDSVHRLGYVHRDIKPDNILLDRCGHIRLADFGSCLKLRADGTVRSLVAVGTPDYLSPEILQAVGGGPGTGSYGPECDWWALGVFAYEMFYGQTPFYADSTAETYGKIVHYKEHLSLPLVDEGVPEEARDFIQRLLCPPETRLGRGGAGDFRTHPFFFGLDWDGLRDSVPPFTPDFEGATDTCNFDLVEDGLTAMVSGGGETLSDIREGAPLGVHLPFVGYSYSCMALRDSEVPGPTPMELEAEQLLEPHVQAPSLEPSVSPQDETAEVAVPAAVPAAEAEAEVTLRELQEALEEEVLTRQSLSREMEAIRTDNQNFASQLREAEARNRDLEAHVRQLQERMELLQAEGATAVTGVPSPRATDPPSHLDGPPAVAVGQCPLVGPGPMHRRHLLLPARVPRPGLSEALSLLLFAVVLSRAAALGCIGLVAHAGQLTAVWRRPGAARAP
# [16] = target: T7, Myotonin-protein kinase (Homo sapiens); conditions: at 10 µM
# Chain of Death-associated protein kinase 2 (Homo sapiens) (Q9UIK4 whole entry, looked up): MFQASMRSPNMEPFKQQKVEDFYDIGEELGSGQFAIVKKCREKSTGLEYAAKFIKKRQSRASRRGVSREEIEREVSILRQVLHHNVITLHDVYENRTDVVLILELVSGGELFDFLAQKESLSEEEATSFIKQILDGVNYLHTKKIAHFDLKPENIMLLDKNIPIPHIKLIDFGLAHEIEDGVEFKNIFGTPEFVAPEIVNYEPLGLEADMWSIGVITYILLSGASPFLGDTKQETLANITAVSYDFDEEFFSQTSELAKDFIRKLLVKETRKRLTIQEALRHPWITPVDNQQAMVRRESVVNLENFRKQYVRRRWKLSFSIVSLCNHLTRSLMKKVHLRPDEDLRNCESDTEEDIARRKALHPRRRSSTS
# Chain of Death-associated protein kinase 1 (Homo sapiens) (P53355 whole entry, looked up, the tested form may be a part): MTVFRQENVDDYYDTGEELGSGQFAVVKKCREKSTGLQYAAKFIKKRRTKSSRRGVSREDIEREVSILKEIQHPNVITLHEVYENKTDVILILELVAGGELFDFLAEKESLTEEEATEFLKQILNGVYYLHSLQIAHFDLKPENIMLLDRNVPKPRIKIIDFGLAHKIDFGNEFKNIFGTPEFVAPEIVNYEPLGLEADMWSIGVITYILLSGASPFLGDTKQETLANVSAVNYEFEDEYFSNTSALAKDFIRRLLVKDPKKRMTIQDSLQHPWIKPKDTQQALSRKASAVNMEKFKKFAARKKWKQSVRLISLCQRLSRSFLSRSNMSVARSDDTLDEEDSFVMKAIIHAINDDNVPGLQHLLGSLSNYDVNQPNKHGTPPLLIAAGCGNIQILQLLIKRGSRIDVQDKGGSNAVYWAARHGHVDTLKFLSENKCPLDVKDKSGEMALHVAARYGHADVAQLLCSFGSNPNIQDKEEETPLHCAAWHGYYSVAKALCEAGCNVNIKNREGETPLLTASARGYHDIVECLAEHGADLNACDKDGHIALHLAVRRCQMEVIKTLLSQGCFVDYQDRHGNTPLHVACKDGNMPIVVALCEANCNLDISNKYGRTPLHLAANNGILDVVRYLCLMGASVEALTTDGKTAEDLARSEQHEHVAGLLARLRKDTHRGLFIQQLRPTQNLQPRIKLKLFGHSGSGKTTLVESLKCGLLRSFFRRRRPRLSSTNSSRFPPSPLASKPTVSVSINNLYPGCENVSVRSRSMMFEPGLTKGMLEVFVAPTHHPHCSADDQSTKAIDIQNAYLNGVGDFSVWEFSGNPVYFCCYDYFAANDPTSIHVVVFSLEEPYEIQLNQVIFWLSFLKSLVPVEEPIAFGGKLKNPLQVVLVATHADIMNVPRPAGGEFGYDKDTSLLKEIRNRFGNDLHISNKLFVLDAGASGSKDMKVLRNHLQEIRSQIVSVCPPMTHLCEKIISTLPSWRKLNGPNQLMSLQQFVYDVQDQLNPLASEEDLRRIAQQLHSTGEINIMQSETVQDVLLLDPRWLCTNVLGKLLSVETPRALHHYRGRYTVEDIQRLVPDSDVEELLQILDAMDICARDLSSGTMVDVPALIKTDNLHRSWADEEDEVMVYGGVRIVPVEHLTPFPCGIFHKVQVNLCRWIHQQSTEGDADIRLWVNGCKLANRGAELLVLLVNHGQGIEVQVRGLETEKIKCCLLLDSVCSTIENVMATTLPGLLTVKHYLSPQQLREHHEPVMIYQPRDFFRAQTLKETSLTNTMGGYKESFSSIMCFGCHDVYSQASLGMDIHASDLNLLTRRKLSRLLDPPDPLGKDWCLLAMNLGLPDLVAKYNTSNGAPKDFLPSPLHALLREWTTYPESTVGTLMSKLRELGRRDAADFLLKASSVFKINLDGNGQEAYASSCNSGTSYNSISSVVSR
# Chain of Ephrin type-A receptor 2 (Homo sapiens) (P29317 whole entry): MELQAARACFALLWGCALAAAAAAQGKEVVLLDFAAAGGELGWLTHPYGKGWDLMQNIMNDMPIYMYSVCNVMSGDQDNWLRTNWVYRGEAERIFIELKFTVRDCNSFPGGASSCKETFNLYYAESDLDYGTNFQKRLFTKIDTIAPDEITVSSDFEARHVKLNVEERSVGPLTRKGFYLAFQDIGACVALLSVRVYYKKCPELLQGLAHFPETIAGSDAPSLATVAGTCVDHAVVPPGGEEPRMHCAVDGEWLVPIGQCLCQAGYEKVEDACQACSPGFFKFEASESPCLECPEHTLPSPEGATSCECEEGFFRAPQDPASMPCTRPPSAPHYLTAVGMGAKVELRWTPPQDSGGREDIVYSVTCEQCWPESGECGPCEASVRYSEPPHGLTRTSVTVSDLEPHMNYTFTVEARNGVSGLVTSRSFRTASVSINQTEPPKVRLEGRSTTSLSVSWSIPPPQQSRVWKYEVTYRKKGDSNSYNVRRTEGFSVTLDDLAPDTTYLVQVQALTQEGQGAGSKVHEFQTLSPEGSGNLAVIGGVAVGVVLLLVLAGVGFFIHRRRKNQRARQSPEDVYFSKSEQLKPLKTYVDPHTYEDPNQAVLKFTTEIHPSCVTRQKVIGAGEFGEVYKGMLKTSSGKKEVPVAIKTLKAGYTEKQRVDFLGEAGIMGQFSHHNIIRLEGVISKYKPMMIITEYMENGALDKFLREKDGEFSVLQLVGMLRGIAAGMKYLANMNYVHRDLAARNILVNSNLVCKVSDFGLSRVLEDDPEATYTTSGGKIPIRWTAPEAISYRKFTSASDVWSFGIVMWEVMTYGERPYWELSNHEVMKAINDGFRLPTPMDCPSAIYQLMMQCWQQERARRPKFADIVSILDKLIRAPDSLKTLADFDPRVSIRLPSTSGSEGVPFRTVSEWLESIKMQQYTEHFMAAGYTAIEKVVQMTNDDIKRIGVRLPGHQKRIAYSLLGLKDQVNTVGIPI
smiles,measurement,setting,value
O=C(Nc1nc2ccccc2n1CCN1CCOCC1)c1cccc([N+](=O)[O-])c1,residual activity,[1],73%
same,residual activity,[2],110%
same,residual activity,[3],112%
same,residual activity,[4],104%
same,residual activity,[5],53%
same,residual activity,[6],102%
same,residual activity,[7],88%
same,residual activity,[8],80%
same,residual activity,[9],123%
same,residual activity,[10],104%
O=C(Nc1ccc(Cl)cc1)c1ccccc1NCc1ccncc1,residual activity,[11],119%
same,residual activity,[12],74%
same,residual activity,[3],36%
same,residual activity,[4],99%
same,residual activity,[5],99%
NC(=O)c1cccc(-c2cc(Nc3ccc(OC(F)(F)F)cc3)ncn2)c1,residual activity,[5],145%
same,residual activity,[7],91%
same,residual activity,[9],96%
O=C1NC(=O)C(c2c[nH]c3ccccc23)=C1c1c[nH]c2ccccc12,residual activity,[11],58%
same,residual activity,[4],67%
same,residual activity,[5],25%
same,residual activity,[8],77%
same,residual activity,[9],22%
same,residual activity,[13],50%
c1ccc(-c2cnc(Nc3ccc(OCCN4CCCC4)cc3)s2)cc1,residual activity,[12],108%
same,residual activity,[14],54%
same,residual activity,[2],100%
same,residual activity,[3],48%
same,residual activity,[4],31%
same,residual activity,[5],4%
same,residual activity,[7],62%
same,residual activity,[8],77%
same,residual activity,[9],60%
same,residual activity,[10],104%
O=c1cc(N2CCOCC2)oc2c(-c3ccccc3)cccc12,residual activity,[14],76%
same,residual activity,[15],134%
same,residual activity,[16],130%
COc1ccc(-c2cnc3c(-c4ccsc4)cnn3c2)cc1,residual activity,[12],84%
same,residual activity,[14],100%
same,residual activity,[15],145%
same,residual activity,[16],129%
same,residual activity,[4],95%
same,residual activity,[5],98%
same,residual activity,[6],100%
same,residual activity,[7],94%
